# The list is not random: actives were taken first. Their share in the collection is about 9.4%.
# ELG1 repair inh: inhibitors of ELG1-dependent DNA repair in HEK293T cells | HEK293T ELG1-luciferase reporter, luminescence, 16 h; DNA damage induced by 5-fluorouridine | Potency, µM (doses to about 46.1 µM), hits mostly inhibitors | hit rate 2.3% among 330,000 | AID 504467; also: nearly all actives have a fitted effect of over 55% in size
#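 Quantitative HTS, concentration-response format. 2,000 cells/well co-treated with 5-fluorouridine and compound, 16 hr in 5% CO2 at 37 °C; ONE-Glo luminescence read after 30 min.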
# Rab9 prom act: activators of Rab9 promoter; Huh7 Rab9 promoter-luciferase reporter, luminescence, 24 h; Potency, µM (titrated, usually from 9.22 µM), most hits filed as activators; hit rate 2.8% among 320,000; also: nearly all actives have a fitted effect of over 60% in size
#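 Cells were plated at 1500 per well in reduced-serum medium with 10% FBS and left 2 h. Compound in DMSO was then added for 24 h at 37 °C. Reporter signal was read by luminescence after 10 min with luciferase detection reagent.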
# ELG1 genotoxic: induces genotoxicity in HEK293T cells with luciferase-tagged ELG1; HEK293T ELG1-luciferase reporter, luminescence, 16 h; Potency, µM (series often up to 46 µM), most hits filed as activators; hit rate 1.3% among 330,000; AID 504466; also: nearly all actives have a fitted effect of over 60% in size
#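 16 hr compound incubation (37 °C, 5% CO2) of HEK293T cells carrying luciferase-tagged ELG1; luciferase then measured by ONE-Glo luminescence after 30 min at RT.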
# SMN2 splice up: enhancers of SMN2 splice variant expression; HEK293 SMN2-luciferase splicing reporter, luminescence, 30-36 h; Potency, µM (series often up to 46.1 µM), usual class: activators; hit rate 2.8% among 210,000; AID 1458; also: nearly all actives have a fitted effect of over 55% in size
#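 HEK293 cells carry an SMN2 […]–luciferase reporter in which exon 7 inclusion puts luciferase in frame. Cells were plated 10-12 h before compound addition, then incubated 30-36 h at 37C. ONE-Glo luminescence was read; sodium butyrate at 4.5 mM final served as control.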
# FLuc modulator: firefly luciferase modulation, counter-screen for miR-21 project; Potency, µM (series often up to 57.5 µM), most hits filed as inhibitors; AID 588342; purified FLuc, Km substrates, luminescence inhibition; hit rate 6.9% among 360,000; also: nearly all actives have a fitted effect of over 55% in size
# Target sequence (P08659 whole entry, looked up): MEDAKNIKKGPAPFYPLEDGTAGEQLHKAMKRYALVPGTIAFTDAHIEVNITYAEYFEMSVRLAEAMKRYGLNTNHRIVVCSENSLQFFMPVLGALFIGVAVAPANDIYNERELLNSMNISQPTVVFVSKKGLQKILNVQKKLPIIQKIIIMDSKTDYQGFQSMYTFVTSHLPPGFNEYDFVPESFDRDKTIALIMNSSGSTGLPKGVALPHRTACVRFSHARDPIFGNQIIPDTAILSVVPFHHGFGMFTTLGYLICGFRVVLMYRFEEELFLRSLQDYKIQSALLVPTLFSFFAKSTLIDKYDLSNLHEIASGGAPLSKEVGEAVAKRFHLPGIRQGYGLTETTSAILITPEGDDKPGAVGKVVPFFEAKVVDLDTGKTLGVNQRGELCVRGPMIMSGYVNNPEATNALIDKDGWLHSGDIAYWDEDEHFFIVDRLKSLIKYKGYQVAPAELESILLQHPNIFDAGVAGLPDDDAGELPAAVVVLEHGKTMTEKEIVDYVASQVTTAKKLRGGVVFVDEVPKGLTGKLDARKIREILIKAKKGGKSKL
#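 Purified P. pyralis luciferase, 10 nM final, with Km-level 10 uM D-luciferin and 10 uM ATP in 50 mM Tris acetate pH 7.5, 10 mM Mg acetate, 0.01% Tween-20, 0.05% BSA; 6-point qHTS titration about 60 µM downward; luminescence read.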
# NPC1 prom act: activators of NPC1 promoter | hit rate 2.4% among 320,000 | Huh7 NPC1 promoter luciferase reporter, 24 h | Potency, µM (top dose mostly 9.22 µM), usual class: activators; also: nearly all actives have a fitted effect of over 60% in size
#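 In 1536-well qHTS, Huh7 cells harboring an NPC1 promoter–luciferase construct received compound for 24 h; activation was quantified by luminescence following luciferase reagent addition.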
# A number is an active result; – = inactive; ? = inconclusive; · = no result shown. Calls follow the shape of the dose curve; as a rule, active = well fitted curve in the direction sought with a large enough effect; inconclusive = small, poorly fitted or top-dose-only effect, or another doubt; inactive = no such curve, though single readings can be large; an effect the other way counts as inactive or inconclusive.
SMILES,ELG1 repair inh,Rab9 prom act,ELG1 genotoxic,SMN2 splice up,FLuc modulator,NPC1 prom act
O=C(NNC(=O)c1cc(-c2ccccc2)nc2ccccc12)c1csc(N2CCOCC2)n1,?,–,–,·,?,–
CC(C)(C)c1ccc(C(=O)NCC(=O)N/N=C/c2ccccc2OCC(=O)O)cc1,?,–,–,–,17µM,–
Cc1cc(NC(=O)CSc2ccc(-c3nc4cc(C)c(C)cc4[nH]3)cn2)no1,?,0.45µM,?,–,0.19µM,2µM
CCOC(=O)Nc1ccc2c(COC(=O)c3ccccc3O)cc(=O)oc2c1,–,–,?,·,?,?
CN1CCN(C(=O)CCCN2C(=O)/C(=C/c3ccc(Cl)cc3)SC2=S)CC1,18µM,–,–,·,–,–
Cc1ccsc1C(=O)Nc1nccs1,?,?,–,·,?,?
COc1ccc(C(=O)N/N=C/c2cccc3cccnc23)cc1,–,–,–,–,7.6µM,–
Nc1nc(Nc2ccccc2F)nc(N2CCCC2)c1[N+](=O)[O-],?,?,?,·,16.9µM,–
COc1ccc(NC(=O)C2CCN(S(=O)(=O)c3ccc4[nH]c(=O)ccc4c3)CC2)cc1Cl,·,·,·,·,–,·
Cc1ccc(NC(=O)C2CCC(CNS(=O)(=O)c3ccc4c(c3)CCCC(=O)N4)CC2)c(C)c1 (centres undefined),·,·,·,·,–,·
Cc1cc(Br)ccc1NC(=O)c1cn(C2CCCC2)c(=O)c2c1c1ccccc1n2C,·,·,·,–,–,·
COc1ccc(CC(=O)Nc2ccc(-c3cn4ccccc4n3)cc2)cc1,?,3.2µM,?,?,3.4µM,?
COc1cccc(C(=O)Nc2sc3c(c2C(=O)O)CCCC3)c1,?,–,–,·,21µM,–
Cn1c(-c2c(N)n(CCCc3ccccc3)c3nc4ccccc4nc23)nc2ccccc21,?,–,–,–,–,–
Cc1cc(=O)oc2cc(OC(=O)c3ccco3)ccc12,–,–,–,·,17µM,–
COc1ccc2c(=O)c(-c3ccc(OC)c(OC)c3)coc2c1,?,?,?,·,7.6µM,?
CCn1nnc(NC(=O)c2ccc(Br)o2)n1,?,–,–,·,–,–
COc1ccc(Cl)cc1N=C1NC(=O)CC(C(=O)Nc2ccccc2C(F)(F)F)S1 (centres undefined),·,·,·,–,?,·
CCc1ccccc1NC(=O)Nc1ccsc1C(=O)OC,–,–,–,·,?,–
CCN(CC)c1ccc2cc(-c3nnc(-c4ccccc4)o3)c(=O)oc2c1,?,?,?,11µM,?,2.8µM
O=C1/C(=C\c2cccc(O)c2O)SC(=S)N1Cc1ccccc1,–,–,–,·,?,–
COc1ccc(-c2nc(CSCC(=O)NCCc3ccc(OC)c(OC)c3)c(C)o2)cc1,·,·,·,–,–,·
COCCn1c(C)cc(C(=O)Cn2nc(C(=O)O)c3ccccc3c2=O)c1C,?,?,8.2µM,–,1.2µM,–
COC(=O)CSc1ncccc1-c1nc2ccccc2[nH]1,?,–,?,–,13µM,–
COc1ccc(NC(=O)CSc2ncc3c(n2)-c2ccccc2N(Cc2ccc(C)cc2)S3(=O)=O)cc1Cl,·,·,·,–,–,·
SMILES,ELG1 repair inh,Rab9 prom act,ELG1 genotoxic,SMN2 splice up,FLuc modulator,NPC1 prom act
CCOC(=O)c1csc(NC(=O)c2cc3ccccc3o2)n1,?,?,?,·,3.38µM,?
CCc1c(C)sc2c1CCN(Cc1cccc(OC)c1)C2c1ccccc1 (centres undefined),·,·,·,·,–,·
O=C(O)COc1ccccc1/C=N/NC(=O)CNC(=O)c1ccco1,–,–,–,·,–,–
O=C(NCc1ccccc1)Nc1cccn(Cc2ccc(F)cc2)c1=O,–,–,–,–,?,–
CC(C)(C)SCCNC(=O)c1ccccc1,?,3.2µM,–,–,?,?
COc1ccc(NC(=O)CN(C)C(=O)CNC(=O)c2sc3ccccc3c2Cl)cc1,?,?,?,·,3µM,?
C(=C\c1ccco1)/c1ccc2ccccc2n1,?,3.98µM,?,·,1.2µM,?
Nn1c(SCc2ccccc2)nc2ccccc21,?,3.2µM,?,·,19µM,1.8µM
